Assay results taken from the supplement of paper PMC3334620.
Over roughly 33,000 sequences, “E-score (-0.5 to 0.5)” has its median near -0.041; the highest 2% begin near 0.37. This excerpt belongs to a sample that is enriched for the highest values.

Each sequence was assayed against T1, Ecm22 (UniProt Q05958) (assay: PBM E-score (8-mer binding enrichment) (E-score (-0.5 to 0.5)); higher = stronger / more preferred TF binding). Conditions: protein concentration: 200 nM; construct: GST-full length.
T1 sequence: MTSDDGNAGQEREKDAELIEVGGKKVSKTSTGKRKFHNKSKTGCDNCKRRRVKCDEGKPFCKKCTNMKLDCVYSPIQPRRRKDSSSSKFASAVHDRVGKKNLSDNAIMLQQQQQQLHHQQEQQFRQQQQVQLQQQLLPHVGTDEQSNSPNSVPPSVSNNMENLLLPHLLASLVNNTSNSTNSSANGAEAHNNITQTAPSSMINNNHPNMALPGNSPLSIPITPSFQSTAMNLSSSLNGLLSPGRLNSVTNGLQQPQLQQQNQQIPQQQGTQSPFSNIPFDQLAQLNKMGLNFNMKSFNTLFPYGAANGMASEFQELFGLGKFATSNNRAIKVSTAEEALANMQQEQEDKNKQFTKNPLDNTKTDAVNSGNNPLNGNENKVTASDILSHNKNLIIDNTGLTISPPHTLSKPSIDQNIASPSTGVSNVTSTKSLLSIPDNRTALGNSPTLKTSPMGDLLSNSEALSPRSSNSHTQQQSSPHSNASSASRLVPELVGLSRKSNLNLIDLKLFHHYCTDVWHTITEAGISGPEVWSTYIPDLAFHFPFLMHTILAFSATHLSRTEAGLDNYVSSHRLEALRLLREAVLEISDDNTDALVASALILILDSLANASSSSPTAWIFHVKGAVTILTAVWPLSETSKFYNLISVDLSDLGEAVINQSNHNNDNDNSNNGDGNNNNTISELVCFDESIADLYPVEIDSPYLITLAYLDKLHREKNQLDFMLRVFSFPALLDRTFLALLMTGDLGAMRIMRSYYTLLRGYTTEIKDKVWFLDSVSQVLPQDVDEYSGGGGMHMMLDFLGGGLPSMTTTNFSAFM
Method: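 Universal 'all 10-mer' protein binding microarrays (Agilent AMADID 015681) probed with GST-tagged S. cerevisiae TFs (full-length or DBD) made by in vitro transcription/translation (PURExpress), about 100-200 nM. Bound TF was detected with fluorescent anti-GST. Each ungapped 8-mer (which stands for itself and its reverse complement) is scored by the PBM enrichment score (E-score), a modified Wilcoxon-Mann-Whitney statistic from -0.5 to +0.5, computed with the Universal PBM Analysis Suite. Scale: above 0.35 generally sequence-specific binding.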

Sequence | PBM E-score
TCGTACGA | 0.469
AACGACCT | 0.385
TGCTAACA | -0.0691
GACGAGTA | 0.117
ATAGGAAA | -0.0768
GGATCGGA | 0.159
CGAACGGA | 0.24
ACCTTTCA | -0.0376
GACGACAA | 0.155
GCGAGGAC | 0.0393
CCGTATCC | 0.337
GGTACTGA | -0.0769
GCGAACGC | 0.138
ATCTCGTC | 0.158
CGGATTTC | 0.0823
AACCGGAG | -0.0216
GACCAGGA | -0.0856
GTGTACCA | 0.0289
AAGACCTC | -0.2

Sequence | PBM E-score
ACTAAACA | -0.273
ACCGTTTG | 0.287
ACTGTACG | 0.42
TAATCGGA | 0.16
CGACGAGA | 0.08
ACGAACCA | 0.391
GACGAATA | 0.0261
CGTAAACC | 0.366
AGGAGGCG | -0.229
AGTACCTA | -0.104
AGTACAGC | -0.113
GCGACGCA | 0.173
CGGCCTCC | -0.0189
AAACGATC | 0.423
CCGTCTTA | -0.174
GCACGAAC | 0.222
CGTCTCAC | 0.0419
CGAGTACC | 0.21
AACGAACT | 0.354

Sequence | PBM E-score
ACCGTTTC | 0.187
CGTATAAC | 0.473
AGCGAGGA | 0.265
AGCTACGC | 0.141
TATGCAGA | 0.0611
ACAAACGA | 0.445
CCGAGTGA | 0.196
GACACCTC | 0.148
CCAACGAA | 0.0596
GCAACGAA | 0.406
AGGTGAAC | 0.0634
CAATGACG | -0.147
CATACGCC | 0.182
AACGGAGA | 0.18
TGAACGAA | 0.434
CCGCAATA | 0.0155
CCGCAACC | -0.176
ATTCAAGG | -0.157
